# Source: PubChem BioAssay (NCATS)
# Records with an inconclusive call do not appear. The source made the active and inactive calls. The call rests on the fitted dose curve; in most records, active means well fitted inhibition curve with a large enough effect; inconclusive means small, poorly fitted or top-dose-only effect; inactive means no such curve, though single readings can be large or run the other way.
# Assay: Primary qHTS for inhibitors of nuclear receptor binding SET domain protein 2 (NSD2) in an RCH-ACV wild type WT cells (2C) (AID 1645877); further: nearly all actives have a fitted effect of over 70% in size
# Details: RCH-ACV (leukaemia line) NSD2 WT (2C) viability, CellTiter-Glo, 72 h; series mostly up to 44.9 µM; activity change, negative = cell killing: at the top concentration
# On the % scale 0 is the no-effect control and ±100 the full control effect; potency means the concentration at half of the fitted maximal effect.
Compound,"activity change, negative = cell killing",Potency,outcome
CC1(C)CC[C@]2(C(=O)O)CC[C@]3(C)C(=CCC4[C@@]5(C)C[C@H](O)[C@H](O[C@@H]6O[C@H](CO)[C@@H](O)[C@H](O)[C@H]6O)[C@@](C)(CO)C5[C@H](O)C[C@]43C)[C@@H]2C1 (stereo not given in full),-34.1% [at 17.3 µM] (inactive),,
C/C=C(\C)C(=O)OC1C2(O)CC3=C4CC(=O)OC(c5ccoc5)C4(C)CCC3C(C)(C2=O)C(C(OC(C)=O)C(=O)OC)C1(C)C (stereo not given),,3.83 µM (active),
CC(C)(CC(=O)N1CCCC1)NCC(=O)N1C[C@@H](F)C[C@H]1C#N,4.14% (inactive),,
Cc1c(O)cc2c(c1O)COC1(O)CCCOC21 (stereo not given),,,inactive
COc1cc(Nc2ccc([N+](=O)[O-])cc2C(=O)O)cc2ccccc12,0.43% (inactive),,
CC(=O)O[C@@H](C[C@@H]1C=C(C)C(=O)O1)[C@H](C)[C@H]1CCC2[C@@]3(C)CC[C@H](O[C@@H]4O[C@H](CO)[C@@H](O)[C@H](O)[C@H]4O[C@@H]4O[C@@H](C)[C@H](O)[C@@H](O)[C@H]4O)C(C)(C)C3CC[C@@]2(C)[C@@]12COC(=O)C2 (stereo not given in full),-8.37% [at 9.23 µM] (inactive),,
COC(=O)C1C(c2ccc(O)cc2)C(C(=O)O)C1c1ccc(O)cc1 (stereo not given),-15.1% (inactive),,
Cc1ccccc1NC(=O)Nc1ccc(CN2C(=O)N([C@@H](CC(C)C)C(=O)N[C@@H](CC(=O)O)c3ccccc3)C(=O)C2(C)C)cc1,-0.249% (inactive),,
COc1cc(C2Oc3c(OC)cc(CCCO)cc3C2CO)ccc1O (stereo not given),0.834% (inactive),,
COc1ccc(CCC(=O)c2c(O)cc(O[C@@H]3O[C@H](CO)[C@@H](O)[C@H](O)[C@H]3O[C@@H]3O[C@@H](C)[C@H](O)[C@@H](O)[C@H]3O)cc2O)cc1O,4.98% (inactive),,
